Experiment in all cases: NCI-60 one-dose screen, 48 h (100 = growth as untreated, 0 = no growth, -100 = all killed)
Common to all, as to details: 10 µM unless noted

In assay [1] the test system is SK-MEL-2 melanoma.
Assay [2] relates to EKVX NSCLC.
The subject of assay [3] is SN12C renal.
Assay [4] concerns UO-31 renal.
Assay [5] relates to TK-10 renal.
Assay [6] concerns ACHN renal.
Assay [7] relates to A498 renal.
In assay [8] the test system is CCRF-CEM leukemia.
Assay [9] relates to MOLT-4 leukemia.
Assay [10] relates to SR leukemia.

About 83,000 compounds went through this panel and 20% of them were active in at least one assay; those are over-represented in the sample as a whole.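 Values shown are percent growth following 48 h exposure of cells in 96-well plates to a single concentration of compound; below 10 was considered active.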 A number with no mark means an inactive call. Active and inactive are the calls of the source.

In the case of `C=C1C(=O)O[C@H]2[C@H]1CC/C(COC(=O)/C=C/c1cccnc1)=C\CC[C@@]1(C)O[C@@H]21`, the growth in assay [1] was 75.2%; in assay [2], 43.4%; in assay [3], 16.8%; in [4], 24.9%; in [5], 25.1%; in assay [6], -11.4% (active). Moreover, the growth is 92.4% in assay [7], -7.32% (active) in assay [8], 8.45% (active) in [9] and 6.38% (active) in assay [10].

For the molecule `C=C(C)[C@@H]1CC[C@]2(C(=O)OCCCC[P+](c3ccccc3)(c3ccccc3)c3ccccc3)CC[C@]3(C)[C@H](CC[C@@H]4[C@@]5(C)CC[C@H](OC(=O)C(Cl)Cl)C(C)(C)[C@@H]5CC[C@]43C)[C@@H]12`, the growth in [1] is -67.5% (active); in assay [2] it was -13.3% (active); in assay [3] it was -62.2% (active); in assay [4], -51% (active); in assay [5], -36.2% (active); in [6], -39.6% (active). The growth is -58.9% (active) in [7], 0.798% (active) in assay [8], -45% (active) in assay [9] and -34% (active) in [10].

Consider `COc1cc(NC(=O)c2cc(O)c(C/C=C(\C)CCC=C(C)C)c(O)c2)cc2c1O[C@]1(C)CC[C@@H](O)C(C)(C)[C@H]1C2`, for which the growth in assay [1] was -5.49% (active); in [2], 26.1%; in assay [3], 20.5%; in [4], -21.5% (active); in [5], 56.1%; in assay [6] it was 4.47% (active). The growth was -29.2% (active) in assay [7], 6.24% (active) in assay [8], 0.564% (active) in assay [9] and -1.71% (active) in assay [10].

For the molecule `Cc1ccc(CS/C(=C\c2ccc([N+](=O)[O-])cc2)C(=O)c2ccc(F)cc2)cc1`, the growth in [1] was 74.5%; in assay [2], 64%; in assay [3], 45.9%; in assay [4] it was 46.7%; in assay [5], 91.7%; in [6], 60.1%. Besides, the growth in assay [7] is 89.4%; in assay [8] it was 5.04% (active); in assay [9], 3.17% (active); in [10] it was 0.11% (active).

On to `CCC[S@](=O)c1ccc2nc(NC(=O)OC)[nH]c2c1`, for which the growth in assay [1] is 99.2%; in assay [2], 95.3%; in assay [3], 100%; in assay [4], 96.8%; in [5] it was 91.7%; in assay [6], 103%. For the same molecule, the growth in [7] was 95.1%; in assay [8] it was 96.2%; in assay [9] it was 79.6%; in assay [10], 75.3%.

As to `C=C(C)[C@@H]1CC[C@]2(C(=O)N3CCN(C)CC3)CC[C@]3(C)[C@H](CC[C@@H]4[C@@]5(C)C/C(=C/c6ccco6)C(=O)C(C)(C)[C@@H]5CC[C@]43C)[C@@H]12`, the growth in [1] is 83.7%; in assay [2], 68.2%; in [3], 64.9%; in [4], 60.5%; in assay [5], 98.8%; in [6] it was 74.7%. The growth in assay [7] was 97.5%; in assay [8], 50.1%; in assay [9], 28.6%; in assay [10] it was -21.9% (active).

For the molecule `COC(=O)c1ccc(NC(=O)CSc2nc(-c3ccc(F)cc3)nc3ccccc23)cc1`, the growth is 99.8% in assay [1]; 91.4% in assay [2]; 79.3% in assay [3]; 82.3% in [4]; 113% in [5]; 97.4% in [6]. For the same molecule, the growth in assay [7] is 99.6%; in [8], 85.7%; in [9], 89%; in assay [10], 78%.

In the case of `O=C(O)COc1ccc2c(=O)c3sc4c(=O)c5ccccc5c(=O)c4c3c(=O)c2c1`, the growth was 25.5% in assay [1]; 78.9% in assay [2]; -11.6% (active) in assay [3]; 43.5% in [4]; 74.8% in assay [5]; 62.7% in assay [6]. Further, the growth was -86.9% (active) in assay [7], 56.8% in assay [8], 45.1% in [9] and 26.6% in assay [10].

Take `Cc1ccc(C(=O)O)o1`: the growth in assay [1] was 96.1%; in assay [2], 104%; in assay [3], 110%; in assay [4], 95.4%; in assay [5] it was 96.9%; in assay [6], 111%. Besides, the growth is 108% in assay [7], 115% in assay [8], 101% in [9] and 116% in [10].

Take `Cc1c(Br)cccc1NC(=O)c1sc2nc3c(cc2c1N)CN(Cc1ccccc1)CC3`: the growth in assay [1] is 25.5%; in assay [2], 34.3%; in [3], 28.1%; in assay [4], 48.2%; in assay [5], 49.8%; in assay [6], 39.6%. Besides, the growth in assay [7] is -8.85% (active); in assay [8], 3.86% (active); in assay [9], 10.3%; in assay [10], 9.33% (active).

Regarding `OCCNc1nc(NCCO)nc(Nc2ccc(C3=NN(c4cc(Cl)cc(Cl)c4)C(c4ccccc4)C3)cc2)n1` (stereo not given), the growth in assay [1] is 40.4%; in assay [2], 59.4%; in assay [3], 55%; in [4], 56.9%; in assay [5], 74.1%; in assay [6], 42.2%. For the same molecule, the growth in assay [7] was 85.1%; in assay [8], 24.3%; in [9], 20.5%; in assay [10] it was 5.4% (active).

On to `C=C1C(=O)O[C@H]2[C@H]1CC/C(C=Nc1c(N)cc(F)cc1Br)=C\CC[C@@]1(C)O[C@@H]21`, for which the growth in assay [1] was 86.7%; in assay [2] it was 75.2%; in assay [3] it was 76.1%; in [4], 53.5%; in assay [5], 81.7%; in assay [6], 63.4%. The growth was 119% in assay [7], 7.71% (active) in assay [8], 45.9% in [9] and 21.3% in [10].

On to `C=C1C(=O)O[C@H]2[C@H]1CC/C(C=Nc1c(N)cc(C(F)(F)F)cc1Br)=C\CC[C@@]1(C)O[C@@H]21`, for which the growth was -31.6% (active) in assay [1]; 18.1% in assay [2]; -21.8% (active) in assay [3]; -71.5% (active) in [4]; -27.3% (active) in [5]; -44.6% (active) in [6]. Besides, the growth in assay [7] is 55.2%; in assay [8], 2.83% (active); in assay [9], -2.99% (active); in [10], -4.04% (active).
